# Source: PubChem BioAssay AID1159580 (chemical genetic matrix, 2015)
# The campaign covered roughly 5,500 compounds. About 2,000 (36%) were called active. Roughly 18% stayed inconclusive and do not appear here. The list shows a part of the results. Values without a mark were called inactive. Cut-off read from the data, not from the text of the source: active = normalized growth mostly below about 0.91 (no sharp cut-off); inconclusive = no clear call, values can overlap the other calls; inactive = mostly above about 0.92.
# Experiment: chemical genetic growth profiling, strain panel (AID 1159580);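 note: tested at 20 µM; growth read once vehicle control cultures reached saturation at 30 °C; 1 = growth at the plate median or of vehicle wells; lower values mean less growth of the strain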
# Conditions: growth OD
smiles,measurement,setting,value
CCCCOc1ccc(C(=O)CCN2CCCCC2)cc1,normalized growth,"S. cerevisiae deletion strains, locus YJR066W, strain TOR1, stronger effect = lower value",0.67 (active)
same,normalized growth,"S. cerevisiae deletion strains, locus YJR075W, strain HOC1, stronger effect = lower value",0.66 (active)
same,normalized growth,"S. cerevisiae deletion strains, locus YKL009W, strain mrt4, stronger effect = lower value",0.902
same,normalized growth,"S. cerevisiae deletion strains, locus YKL068W, stronger effect = lower value",0.994
same,normalized growth,"S. cerevisiae deletion strains, locus YKL085W, strain MDH1 (second series), stronger effect = lower value",0.973
same,normalized growth,"S. cerevisiae deletion strains, locus YKL085W, strain MDH1, stronger effect = lower value",0.973
same,normalized growth,"S. cerevisiae deletion strains, locus YKL160W, strain elf1, stronger effect = lower value",0.918
same,normalized growth,"S. cerevisiae deletion strains, locus YKR001C, strain vps1, stronger effect = lower value",0.559 (active)
same,normalized growth,"S. cerevisiae deletion strains, locus YKR026C, strain gcn3, stronger effect = lower value",0.996
same,normalized growth,"S. cerevisiae deletion strains, locus YKR091W, strain srl3, stronger effect = lower value",0.999
same,normalized growth,"S. cerevisiae deletion strains, locus YLL001W, strain dnm1, stronger effect = lower value",0.428 (active)
same,normalized growth,"S. cerevisiae deletion strains, locus YLL026W, stronger effect = lower value",0.948
same,normalized growth,"S. cerevisiae deletion strains, locus YLL041C, strain sdh2, stronger effect = lower value",0.981
same,normalized growth,"S. cerevisiae deletion strains, locus YLR027C, strain aat2, stronger effect = lower value",0.888 (active)
same,normalized growth,"S. cerevisiae deletion strains, locus YLR039C, strain RIC1, stronger effect = lower value",0.426 (active)
same,normalized growth,"S. cerevisiae deletion strains, locus YLR058C, strain SHM2, stronger effect = lower value",0.85 (active)
same,normalized growth,"S. cerevisiae deletion strains, locus YLR102C, strain apc9, stronger effect = lower value",0.0845 (active)
same,normalized growth,"S. cerevisiae deletion strains, locus YLR113W, strain HOG1, stronger effect = lower value",1.03
same,normalized growth,"S. cerevisiae deletion strains, locus YLR221C, strain rsa3, stronger effect = lower value",0.952
same,normalized growth,"S. cerevisiae deletion strains, locus YLR258W, strain gsy2, stronger effect = lower value",0.95
same,normalized growth,"S. cerevisiae deletion strains, locus YLR262C, strain YPT6 (second series), stronger effect = lower value",0.662 (active)
same,normalized growth,"S. cerevisiae deletion strains, locus YLR262C, strain YPT6, stronger effect = lower value",0.523 (active)
same,normalized growth,"S. cerevisiae deletion strains, locus YLR268W, strain sec22, stronger effect = lower value",0.244 (active)
same,normalized growth,"S. cerevisiae deletion strains, locus YLR320W, strain mms22, stronger effect = lower value",0.565 (active)
same,normalized growth,"S. cerevisiae deletion strains, locus YLR330W, strain CHS5, stronger effect = lower value",0.0853 (active)
same,normalized growth,"S. cerevisiae deletion strains, locus YLR342W, strain FKS1 (second series), stronger effect = lower value",0.432 (active)
same,normalized growth,"S. cerevisiae deletion strains, locus YLR342W, strain FKS1, stronger effect = lower value",0.985
same,normalized growth,"S. cerevisiae deletion strains, locus YLR357W, strain rsc2, stronger effect = lower value",1.03
same,normalized growth,"S. cerevisiae deletion strains, locus YLR370C, strain arc18, stronger effect = lower value",0.85 (active)
same,normalized growth,"S. cerevisiae deletion strains, locus YLR371W, strain rom2, stronger effect = lower value",0.0987 (active)
same,normalized growth,"S. cerevisiae deletion strains, locus YLR384C, strain iki3, stronger effect = lower value",0.976
same,normalized growth,"S. cerevisiae deletion strains, locus YLR418C, strain cdc73, stronger effect = lower value",0.267 (active)
same,normalized growth,"S. cerevisiae deletion strains, locus YML016C, strain PPZ1, stronger effect = lower value",0.17 (active)
same,normalized growth,"S. cerevisiae deletion strains, locus YML032C, strain rad52, stronger effect = lower value",0.748 (active)
same,normalized growth,"S. cerevisiae deletion strains, locus YML120C, strain ndi1, stronger effect = lower value",0.973
same,normalized growth,"S. cerevisiae deletion strains, locus YML124C, strain tub3, stronger effect = lower value",0.552 (active)
same,normalized growth,"S. cerevisiae deletion strains, locus YMR058W, strain fet3, stronger effect = lower value",0.731 (active)
same,normalized growth,"S. cerevisiae deletion strains, locus YMR078C, strain ctf18, stronger effect = lower value",0.138 (active)
same,normalized growth,"S. cerevisiae deletion strains, locus YMR125W, strain sto1, stronger effect = lower value",0.927
same,normalized growth,"S. cerevisiae deletion strains, locus YMR129W, stronger effect = lower value",0.99
same,normalized growth,"S. cerevisiae deletion strains, locus YMR205C, strain PFK2, stronger effect = lower value",0.875 (active)
same,normalized growth,"S. cerevisiae deletion strains, locus YMR223W, strain ubp8, stronger effect = lower value",0.16 (active)
same,normalized growth,"S. cerevisiae deletion strains, locus YMR231W, strain pep5, stronger effect = lower value",0.972
same,normalized growth,"S. cerevisiae deletion strains, locus YMR263W, strain SAP30, stronger effect = lower value",0.916
same,normalized growth,"S. cerevisiae deletion strains, locus YMR307W, strain GAS1, stronger effect = lower value",0.727
same,normalized growth,"S. cerevisiae deletion strains, locus YNL067W, strain RPL9B, stronger effect = lower value",0.589 (active)
same,normalized growth,"S. cerevisiae deletion strains, locus YNL071W, strain lat1, stronger effect = lower value",0.567 (active)
same,normalized growth,"S. cerevisiae deletion strains, locus YNL153C, strain GIM3, stronger effect = lower value",0.839 (active)
same,normalized growth,"S. cerevisiae deletion strains, locus YNL183C, strain NPR1, stronger effect = lower value",0.435 (active)
same,normalized growth,"S. cerevisiae deletion strains, locus YNL209W, strain ssb2, stronger effect = lower value",0.981
same,normalized growth,"S. cerevisiae deletion strains, locus YNL233W, strain BNI4, stronger effect = lower value",0.167 (active)
same,normalized growth,"S. cerevisiae deletion strains, locus YNL248C, strain rpa49, stronger effect = lower value",0.645 (active)
same,normalized growth,"S. cerevisiae deletion strains, locus YNL250W, strain rad50, stronger effect = lower value",0.986
same,normalized growth,"S. cerevisiae deletion strains, locus YNL271C, strain bni1, stronger effect = lower value",0.94
same,normalized growth,"S. cerevisiae deletion strains, locus YNL298W, strain CLA4, stronger effect = lower value",0.96
same,normalized growth,"S. cerevisiae deletion strains, locus YNL307C, strain MCK1, stronger effect = lower value",0.0713 (active)
same,normalized growth,"S. cerevisiae deletion strains, locus YNL322C, strain KRE1 (second series), stronger effect = lower value",1.03
same,normalized growth,"S. cerevisiae deletion strains, locus YNR049C, strain mso1, stronger effect = lower value",0.693 (active)
same,normalized growth,"S. cerevisiae deletion strains, locus YNR052C, strain pop2, stronger effect = lower value",0.864 (active)
same,normalized growth,"S. cerevisiae deletion strains, locus YOL006C, strain TOP1, stronger effect = lower value",0.248 (active)
same,normalized growth,"S. cerevisiae deletion strains, locus YOL012C, strain htz1",0.354
same,normalized growth,"S. cerevisiae deletion strains, locus YOL147C, strain pex11, stronger effect = lower value",0.965
same,normalized growth,"S. cerevisiae deletion strains, locus YOR001W, strain rrp6, stronger effect = lower value",0.833 (active)
same,normalized growth,"S. cerevisiae deletion strains, locus YOR061W, strain CKA2, stronger effect = lower value",0.691 (active)
same,normalized growth,"S. cerevisiae deletion strains, locus YOR069W, strain VPS5, stronger effect = lower value",0.558 (active)
same,normalized growth,"S. cerevisiae deletion strains, locus YOR070C, strain gyp1, stronger effect = lower value",0.938
same,normalized growth,"S. cerevisiae deletion strains, locus YOR080W, strain dia2, stronger effect = lower value",0.975
same,normalized growth,"S. cerevisiae deletion strains, locus YOR083W, strain WHI5, stronger effect = lower value",0.952
same,normalized growth,"S. cerevisiae deletion strains, locus YOR106W, strain vam3, stronger effect = lower value",0.97
same,normalized growth,"S. cerevisiae deletion strains, locus YOR136W, strain idh2, stronger effect = lower value",0.0967 (active)
same,normalized growth,"S. cerevisiae deletion strains, locus YOR144C, strain elg1, stronger effect = lower value",0.994
same,normalized growth,"S. cerevisiae deletion strains, locus YOR184W, strain ser1, stronger effect = lower value",0.161 (active)
same,normalized growth,"S. cerevisiae deletion strains, locus YOR231W, strain MKK1, stronger effect = lower value",1.03
same,normalized growth,"S. cerevisiae deletion strains, locus YOR265W, strain rbl2, stronger effect = lower value",0.968
same,normalized growth,"S. cerevisiae deletion strains, locus YOR270C, strain vph1, stronger effect = lower value",0.275 (active)
same,normalized growth,"S. cerevisiae deletion strains, locus YOR290C, strain snf2, stronger effect = lower value",0.882
same,normalized growth,"S. cerevisiae deletion strains, locus YOR316C, strain cot1, stronger effect = lower value",0.0893 (active)
same,normalized growth,"S. cerevisiae deletion strains, locus YPL051W, strain arl3, stronger effect = lower value",0.894 (active)
same,normalized growth,"S. cerevisiae deletion strains, locus YPL055C, strain LGE1, stronger effect = lower value",0.683 (active)
same,normalized growth,"S. cerevisiae deletion strains, locus YPL078C, strain atp4, stronger effect = lower value",0.507 (active)
same,normalized growth,"S. cerevisiae deletion strains, locus YPL106C, strain sse1, stronger effect = lower value",1.1
same,normalized growth,"S. cerevisiae deletion strains, locus YPL240C, strain hsp82, stronger effect = lower value",1
same,normalized growth,"S. cerevisiae deletion strains, locus YPL241C, strain CIN2, stronger effect = lower value",0.882 (active)
same,normalized growth,"S. cerevisiae deletion strains, locus YPL256C, strain CLN2, stronger effect = lower value",1.01
same,normalized growth,"S. cerevisiae deletion strains, locus YPR119W, strain clb2, stronger effect = lower value",0.0832 (active)
same,normalized growth,"S. cerevisiae deletion strains, locus YPR141C, strain kar3, stronger effect = lower value",0.981
same,normalized growth,"S. cerevisiae deletion strains, locus YPR163C, strain tif3, stronger effect = lower value",0.23 (active)
same,normalized growth,"S. cerevisiae deletion strains, locus YPR167C, strain met16, stronger effect = lower value",0.206 (active)
same,normalized growth,"S. cerevisiae deletion strains, strain wtn01, stronger effect = lower value",0.372 (active)
same,normalized growth,"S. cerevisiae strains, strain wild type, stronger effect = lower value",0.647 (active)
